Compounds with a hit are over-represented: about 21% of the library has one in this group of screens.
Pf growth 48h: P. falciparum growth inhibition at 48 hours (one generation) | 310,000 tested, 5.9% active | P. falciparum luciferase growth in erythrocytes, 48 h | Potency, µM (doses to about 28.7 µM), inactives show at the highest dose activity change, negative = inhibition, hits mostly inhibitors; further: potency means the concentration at half of the fitted maximal effect; on the % scale 0 is the no-effect control and ±100 the full control effect
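Read-out is firefly luciferase luminescence from an integrated reporter in P. falciparum, so falling signal marks reduced parasite growth. Infected erythrocytes were at 2% hematocrit and 0.1% parasitemia (final) in Albumax-supplemented RPMI 1640.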
Shiga toxin inh: inhibitors of Shiga toxin in Vero cells. inhibition, % at 38.7 µM. Vero cells, Shiga toxin protein synthesis inhibition reporter. 290,000 tested, 9.2% active; in the data active means inhibition mostly above about 28%, no sharp cut-off; inactive means mostly below about 43%; further: 0% is about no effect
Pf growth 96h: P. falciparum growth inhibition at 96 hour, primary screen for plastid delayed-death inhibitors; P. falciparum luciferase reporter growth, 96 h; Potency, µM (titrated, usually from 28.7 µM), for the others: at the highest dose activity change, negative = inhibition, hits mostly inhibitors; 320,000 tested, 6.9% active; AID 504834; further: potency means the concentration at half of the fitted maximal effect; on the % scale 0 is the no-effect control and ±100 the full control effect
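Two parasite generations (96 h, 37 C, 5% CO2) of compound exposure in infected erythrocytes (0.05% parasitemia, 2% hematocrit). Luciferase-reporter P. falciparum; decreased luminescence indicates inhibited growth, aimed at apicoplast-acting delayed death.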
CHX counter: affects cycloheximide protein synthesis inhibition readout, counter-screen. cell reporter, cycloheximide protein synthesis inhibition counterscreen. max response, %. 300,000 tested, 12% active; in the data active means max response mostly above about 13%, no sharp cut-off; inactive means mostly below about 14%; further: read at 38.3 µM for the half of the compounds with a filed dose; 0% is about no effect
* = called active by the depositor; i = inactive; ? = inconclusive; nt = not tested or not shown; [ ] = another dose, or the depositor's remark. Unless noted, the call rests on the fitted dose curve; in most records, active means well fitted inhibition curve with a large enough effect; inconclusive means small, poorly fitted or top-dose-only effect, or another doubt; inactive means no such curve, though single readings can be large or run the other way.

SMILES | Pf growth 48h | Shiga toxin inh | Pf growth 96h | CHX counter
Cc1cnc(C(=O)O)c[n+]1[O-] | -9% | -4 | -10% | -3
C=CCc1ccccc1Oc1cc(OC)nc(N)n1 | 0% | nt | 10% | nt
COc1ccc(NC(=O)CCC(=O)c2cccs2)cc1S(=O)(=O)Nc1ccccc1Cl | 16% | 47* | -17% | 12
O=C(c1cc2c(s1)CCCC2)N1CCN(S(=O)(=O)c2ccccc2C(F)(F)F)CC1 | ? | -6 | 12µM* | -2
CCN(CC)C(=O)c1sc(NC(=O)c2cccnc2)c(C(=O)OC)c1C | 1% | -6 | 2.9µM* | -1
Cc1ccc(NS(=O)(=O)c2ccc(Br)s2)cc1S(=O)(=O)N1CCOCC1 | -16% | 13 | 42% | 5
Cc1noc(C)c1C(=O)Nc1nc2ccccc2s1 | 128% | nt | 131% | nt
CC1Cc2c([nH]c3ccccc23)C2c3ccccc3CN12 (stereo not drawn) | -18% | 6 | -12% | 3
Cc1cc(C(C)(C)C)cc(C)c1CCNC(=O)c1ccc[n+]([O-])c1 | -16% | -9 | ? | -2
O=C(CSc1nc2ccccc2o1)Nc1ccc(Cl)cc1 | 62% | 83* | nt | 22*
COc1cccc(NC(=S)N(CCCN2CCOCC2)C(C)c2cc3cccc(OC)c3o2)c1 (stereo not drawn) | ? | -13 | 2.1µM* | 7
CSc1nc(-c2ccc(Cl)cc2)nn1S(=O)(=O)c1ccccc1 | 105% | 34 | 98% | 10
CCc1ccc(NC(=O)c2ccc3nc(N)sc3c2)cc1 | 32% | 68* | nt | 62*
Cc1ccc(OCCNC(=O)c2cccc(C)c2)cc1 | -17% | 8 | ? | 10
Cc1ccc2nc(-c3cccnc3)oc2c1 | 267% | 131* | nt | 47*
CC1C/C(=N\NC(=O)c2ccc([N+](=O)[O-])cc2)CC(C)(C)C1 (stereo not drawn) | -9% | 16 | 41% | 7
Cc1cc(OC(=O)c2ccccc2C)c([N+](=O)[O-])c(=O)[nH]1 | -4% | -3 | -23% | -1
CCN(CC)CCNc1c2c(c(C#N)c3nc4ccccc4n13)CCCC2 | 10µM* | -9 | nt | -3
Cc1cc(C)c2nc(N3CCC(C(=O)NCC4CCCO4)CC3)sc2c1 (stereo not drawn) | 3% | 25 | 5% | 21*
Clc1nc2nc3n(c2nc1Cl)CCC3 | 52% | 29 | 42% | -1
O=C(CCNC(=O)c1ccc(Cl)cc1)Nc1ccc(S(=O)(=O)N2CCCCC2)cc1 | 1% | nt | 2% | nt
O=C(NCc1ccc(F)cc1)c1cc(C(=O)C2CC2)c[nH]1 | -16% | -8 | 0% | -1
COc1ccccc1OCC(=O)Nc1cc2c(cc1C(=O)O)OCCCO2 | 8% | -6 | 7% | -4
CCOc1ccc(N2CC(NC(=O)c3ccc4ccccc4c3)CC2=O)cc1 (stereo not drawn) | 20% | nt | -4% | nt
CC(=O)c1ccc(NC(=O)c2cc3ccccc3o2)cc1 | 108% | nt | 36% | 35*
SMILES | Pf growth 48h | Shiga toxin inh | Pf growth 96h | CHX counter
O=C(O)CCC(=O)Nc1nc2ccccc2s1 | nt | -6 | 6% | -3
Cc1cnn(Cc2cccnc2)c1N | 113% | -4 | 45% | -3
CCSc1nc2c(sc3ccccc32)c(=O)n1C(C)C | nt | 23 | 13µM* | -4
CCOC(=O)c1c(C)[nH]c(C(=O)OCC(=O)Nc2sccc2C(N)=O)c1C | 4.7µM* | nt | ? | nt
S=c1[nH]nc(C(c2ccccc2)C2CCCCC2)o1 (stereo not drawn) | -3% | 14 | 14% | -3
Cc1ccc(S(=O)(=O)NCCC(=O)NCC(=O)Nc2c(C)cccc2C)cc1C | -1% | nt | 3% | nt
O=C(NCc1ccccn1)c1ccc(OC2CCN(Cc3cccs3)CC2)cc1 | -8% | -8 | 4% | 2
CCN(CC)c1cc(C)c2cc(NC(=O)c3ccc(Br)o3)ccc2n1 | 12µM* | 32 | 63% | 26
O=[N+]([O-])c1cccc(-c2noc(-c3ccco3)n2)c1 | 102% | 63* | i | 28*
CCc1nonc1NC(=O)c1oc2cc(C)c(Cl)cc2c1C | 38% | 9 | 15% | 6
Cc1ccc(C)c(N2CCN(C(=O)c3ccc(CS(=O)Cc4cccc(Cl)c4)o3)CC2)c1 (stereo not drawn) | 2% | 3 | -9% | -3
COC(=O)c1ccc(NC(=O)Nc2cccc(F)c2)cc1 | 335% | 86* | 11% | 54*
CCOc1ccccc1C(C(=O)NC1CCCC1)N(C(=O)c1csnn1)C1CC1 (stereo not drawn) | -11% | -9 | -6% | -2
CC(=O)Nc1cccc(OCCCNC(=O)c2ccc(C(C)(C)C)cc2)c1 | -19% | 45* | ? | 25*
CC(C)NC(=O)c1ccc2c(=O)n(CC3CCCO3)c(=S)[nH]c2c1 (stereo not drawn) | -16% | -6 | 9.3µM* | -1
CCOC(=O)C(NC(=O)c1ccccc1)(OCc1ccccc1)C(F)(F)F (stereo not drawn) | 14% | -3 | -8% | -2
COc1cc(NC(=O)c2ccc3nsnc3c2)cc(OC)c1OC | 18% | -2 | -15% | -1
Cc1ccc(C(C)C)cc1S(=O)(=O)NCc1ccccn1 | 0% | -10 | 2% | 1
O=C(NNC(=S)Nc1ccccc1)C1CCCCC1 | 339% | 10 | -8% | 2
CC(OC(=O)CCc1nc2ccccc2c(=O)[nH]1)C(=O)c1ccc(C(C)(C)C)cc1 (stereo not drawn) | 2% | 60* | -9% | 22*
CCOC(=O)C1CCN(S(=O)(=O)c2ccc3[nH]c4c(c3c2)CCCC4)CC1 | -17% | 4 | 10µM* | 8
Cc1ccc(C(C(=O)NC2CCCC2)N(CCCO)C(=O)Cn2nnc(-c3ccc(C)o3)n2)cc1 (stereo not drawn) | -17% | -10 | ? | 7
COc1cccc(NC(=O)C(=O)c2cn(CC(=O)N3CCCC3)c3ccccc23)c1 | 4% | 29* | 10µM* | 17*
CC1SCC(NC(=O)c2cccc(Cl)c2)CS1 (stereo not drawn) | 39% | 46 | 45% | 20
CCC(CO)Oc1cc(NCc2ccccc2F)c2ncn(C(C)C)c2c1 (stereo not drawn) | 5.2µM* | nt | 4.7µM* | nt
SMILES | Pf growth 48h | Shiga toxin inh | Pf growth 96h | CHX counter
COc1ccc(CCc2cc(OC)cc(=O)o2)cc1 | 9% | 32 | 1.9µM* | 19*
Cc1ccc(N2CCN(S(=O)(=O)c3ccc4c(c3)NC(=O)C(C)C(=O)N4)CC2C)cc1 (stereo not drawn) | ? | -2 | 1% | -1
Cc1ccc(S(=O)(=O)N2CCC(C(=O)NNC(=O)c3ccc(F)cc3)CC2)cc1 | -3% | -6 | -10% | 1
CC(C)(C)NC(=O)C(c1cccs1)N(C(=O)c1csnn1)c1ccccc1F (stereo not drawn) | -10% | -6 | ? | 1
COc1cccc(-n2cc(-c3ccc(F)cc3)[nH]c2=S)c1 | -24% | 86* | -58% | 37*
COc1ccc(N2CCN(C(CNC(=O)C(=O)NC3CCCC3)c3ccco3)CC2)cc1 (stereo not drawn) | 46% | nt | 74% | nt
O=C(N/N=C/c1ccc([N+](=O)[O-])cc1)c1cnccn1 | 69% | -5 | 87% | 7
Cc1ccc2nc(NC(=O)c3ccc4c(c3)OCO4)sc2c1 | 246% | 76* | 427% | 62*
O=C(Nc1cc([N+](=O)[O-])ccc1F)c1ccc2c(c1)OCCO2 | 30% | 56* | ? | 28*
CCOc1ccc2[nH]cc(-c3csc(N)n3)c2c1 | 12µM* | -2 | ? | 9

From PubChem BioAssay
